Where “and” joins values, the source holds several entries; their conditions need not be identical. Identical values can stand only once. Inconclusive results are not listed. Entries that show only a call come without a potency. More than one record can exist for a structure, and the calls need not agree. Calls of active or inactive are those of the source. Unless noted, calls follow the shape of the dose curve; as a rule, active = well fitted curve in the direction sought with a large enough effect; inconclusive = small, poorly fitted or top-dose-only effect, or another doubt; inactive = no such curve, though single readings can be large; an effect the other way counts as inactive or inconclusive.
Columns and labels:
[1] = qHTS Assay for Identification of Small Molecule Antagonists for NFkB Signaling Pathway (AID 895; active = well fitted inhibition curve with a large enough effect in the signal ratio, with a control signal flat, not every such curve was filed as active; the % refers to the signal ratio; also: potency is read from the fitted curve at half-maximal effect)
Summary of the method: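 ME-180 NFkB-bla cells (beta-lactamase under NFkB response element), plated overnight, treated with compound then 10 pM TNF alpha (about EC50) for 5 hrs at 37 C. LiveBLAzer FRET read at 460/530 nm emission, 405 nm excitation.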

[2] = qHTS Assay for Identification of Small Molecule Antagonists for Thrombopoietin (TPO) Signaling Pathway (AID 918); conditions: TPO-dependent cell signaling reporter, antagonist mode; also: potency is read from the fitted curve at half-maximal effect; nearly all actives have a fitted effect of over 60% in size
Summary of the method: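 Murine Ba/F3 cells stably expressing human TPO receptor and a Glycoprotein IIb promoter–luciferase reporter were IL-3-starved overnight, treated with compounds plus TPO (26 pM final, its EC50) for 24 hrs at 37 C, then read by luminescence.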

[3] = target: Muscarinic acetylcholine receptor M1 (Rattus norvegicus) (UniProt P08482); test: qHTS Assay for Antagonists of Acetylcholine Muscarinic M1 Receptor: Kinetic Measurement of Intracellular Calcium Response (AID 943); also: nearly all actives have a fitted effect of over 75% in size; also: potency is read from the fitted curve at half-maximal effect
Summary of the method: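 CHO cells stably expressing rat M1 were loaded with no-wash Fluo-4 dye for 1 h at 37C, pre-incubated 10 min with compound, then challenged with EC80 carbachol (100 nM final); kinetic calcium read 4 min, peak/basal ratio.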

[4] = qHTS Assay for Identification of Small Molecule Agonists for Thrombopoietin (TPO) Signaling Pathway (AID 917)
Summary of the method: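 Reporter: GpIIb promoter–luciferase in murine Ba/F3 expressing human TPO receptor. Pre-starved of IL-3 overnight; compounds with 26 pM TPO, 24 hrs, 37 C/5% CO2; luminescence read.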

[5] = Confirmation and Secondary Assay for Modulators of Hemoglobin Beta Chain Splicing at IVS2 654 locus (AID 910);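 also: HeLa cells stably carrying EGFP split by mutant beta-globin IVS2-654 intron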;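 also: potency is read from the fitted curve at half-maximal effect; potency of activators that raise GFP signal by restoring correct splicing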
Summary of the method: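 HeLa cells stably expressing EGFP interrupted by β-globin IVS2-654 intron, seeded overnight in Opti-MEM/2% FCS, then treated 2 days at 37 °C. Restored splicing read as total peak GFP intensity per well by laser scanning cytometry (488 nm excitation, 500–520 nm emission); 500 nM antisense PNA as control.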

[6] = Cell Viability - LYMP2-001 (AID 921); also: nearly all actives have a fitted effect of over 70% in size; also: potency is read from the fitted curve at half-maximal effect
Summary of the method: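 Cellular ATP loss read by luciferase luminescence after 24 h compound exposure at 37 C in complete medium. LYMP2-001 lymphoblastoid cells, 2500/well; qHTS concentration-response data fitted with Hill equation for AC50.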

[7] = Confirmation and Secondary Assay for Modulators of Hemoglobin Beta Chain Splicing at IVS2 705 locus (AID 930);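 also: HeLa cells stably expressing the EGFP-705 splicing reporter; GFP fluorescence per well restored by corrected splicing of the IVS2-705 intron in EGFP; series mostly up to about 46 µM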
Summary of the method: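 Assay measures total GFP intensity per well in HeLa EGFP-705 cells after 2 days with compound; mis-splicing normally truncates EGFP, so fluorescence indicates corrected splicing.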

[8] = target: Cytochrome P450 2D6 (Homo sapiens) (UniProt P10635); test: qHTS Assay for Inhibitors and Substrates of Cytochrome P450 2D6 (AID 891); also: nearly all actives have a fitted effect of over 60% in size; also: potency is read from the fitted curve at half-maximal effect
Summary of the method: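 Human CYP2D6 (5 nM) with 30 uM Luciferin-ME EGE (at Km) in 100 mM KPO4, compound preincubated 10 min, then NADPH regeneration system for 60 min at room temperature. Luciferin read by luminescence; normalized to 1.43 uM quinidine.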

[9] = target: Cytochrome P450 2C19 (Homo sapiens) (UniProt P33261); test: qHTS Assay for Inhibitors and Substrates of Cytochrome P450 2C19 (AID 899); also: nearly all actives have a fitted effect of over 60% in size; also: potency is read from the fitted curve at half-maximal effect
Summary of the method: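 Luminescent read-out of luciferin formed from Luciferin-H EGE (10uM, equal to KM). Enzyme 5nM in 50mM KPO4; compound added, 10 min at 37C, then NADPH regenerating system for 60 min at 37C. Full inhibition defined by 57uM ketoconazole.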

[10] = qHTS Assay for Identification of Small Molecule Agonists for Hypoxia Response Element Signaling Pathway (AID 914; active = well fitted activation curve with a large enough effect in the signal ratio, with a control signal flat, not every such curve was filed as active; the % refers to the signal ratio); conditions: ME-180 (cervical carcinoma) HRE-bla reporter, beta-lactamase ratio, CoCl2, 17 h; stronger effect = higher value
Summary of the method: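 Compounds in a titration series were added to ME-180 reporter cells alongside an EC50 level of CoCl2. After 17 hours, beta-lactamase activity was read as the 460nm/530nm emission ratio of CCF4, giving AC50 values.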

Chain of Cytochrome P450 2D6 (Homo sapiens) (P10635 whole entry, looked up): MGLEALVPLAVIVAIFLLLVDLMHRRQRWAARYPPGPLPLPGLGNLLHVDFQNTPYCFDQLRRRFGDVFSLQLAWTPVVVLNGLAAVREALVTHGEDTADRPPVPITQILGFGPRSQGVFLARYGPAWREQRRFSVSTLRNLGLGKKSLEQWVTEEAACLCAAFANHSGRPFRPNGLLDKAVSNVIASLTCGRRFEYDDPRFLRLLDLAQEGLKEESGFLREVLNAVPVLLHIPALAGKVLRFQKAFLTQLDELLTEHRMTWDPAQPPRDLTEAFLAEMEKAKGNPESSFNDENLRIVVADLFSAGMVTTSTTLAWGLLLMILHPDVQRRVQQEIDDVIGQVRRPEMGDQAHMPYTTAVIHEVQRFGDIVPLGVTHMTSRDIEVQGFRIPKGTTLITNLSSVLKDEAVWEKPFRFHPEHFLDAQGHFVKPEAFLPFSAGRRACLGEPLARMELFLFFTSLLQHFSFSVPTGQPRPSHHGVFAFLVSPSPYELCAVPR
Chain of Muscarinic acetylcholine receptor M1 (Rattus norvegicus) (P08482 whole entry, looked up): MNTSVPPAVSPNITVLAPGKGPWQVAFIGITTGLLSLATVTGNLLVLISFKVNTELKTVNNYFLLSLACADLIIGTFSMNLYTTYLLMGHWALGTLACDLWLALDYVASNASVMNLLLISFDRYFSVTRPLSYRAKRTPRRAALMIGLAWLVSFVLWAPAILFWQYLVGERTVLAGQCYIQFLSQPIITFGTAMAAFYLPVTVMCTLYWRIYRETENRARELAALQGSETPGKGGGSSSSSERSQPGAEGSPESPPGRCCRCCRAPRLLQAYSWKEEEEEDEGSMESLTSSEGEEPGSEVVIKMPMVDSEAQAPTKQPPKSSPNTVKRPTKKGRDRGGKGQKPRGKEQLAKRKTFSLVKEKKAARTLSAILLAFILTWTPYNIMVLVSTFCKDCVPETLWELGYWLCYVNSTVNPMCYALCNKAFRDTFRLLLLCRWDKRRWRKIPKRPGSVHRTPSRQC
Chain of Cytochrome P450 2C19 (Homo sapiens) (P33261 whole entry, looked up): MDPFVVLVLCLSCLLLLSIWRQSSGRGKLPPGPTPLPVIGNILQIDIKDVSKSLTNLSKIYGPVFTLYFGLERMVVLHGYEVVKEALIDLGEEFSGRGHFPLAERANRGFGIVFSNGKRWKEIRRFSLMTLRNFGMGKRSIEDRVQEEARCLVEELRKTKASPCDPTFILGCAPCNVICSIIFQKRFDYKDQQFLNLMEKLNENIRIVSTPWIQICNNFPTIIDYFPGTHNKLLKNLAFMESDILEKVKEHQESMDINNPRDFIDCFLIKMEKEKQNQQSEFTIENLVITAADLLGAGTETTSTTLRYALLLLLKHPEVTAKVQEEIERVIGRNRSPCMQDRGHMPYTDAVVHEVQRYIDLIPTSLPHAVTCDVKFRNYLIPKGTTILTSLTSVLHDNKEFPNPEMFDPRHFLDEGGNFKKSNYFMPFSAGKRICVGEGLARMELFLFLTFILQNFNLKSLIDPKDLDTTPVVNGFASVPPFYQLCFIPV

In the case of `COc1ccc2c(c[n+](C)c3c4cc5c(cc4ccc23)OCO5)c1OC`, the Potency [1] is reported as 11.2 µM (active), the Potency [2] is reported as 2 µM (active) and the Potency [3] is reported as “inactive”.
With `C[C@@H]1O[C@H](C[N+](C)(C)C)C[C@H]1O` the Potency [1] was “inactive”, the outcome [4] was “inactive” and the Potency [3] was “inactive”.
In the case of `CC(=O)[O][Hg][c]1ccccc1`, the Potency [5] is reported as “inactive”, the Potency [6] is reported as 0.501 µM (active) and the outcome [7] is reported as “inactive”.
In the case of `O=c1cccc2n1CC1CNC[C@H]2C1`, the Potency [8] is reported as “inactive” and the Potency [9] is reported as “inactive”.
In the case of `CC1=NN=C(c2ccc(N)cc2)c2cc3c(cc2C1)OCO3`, the Potency [9] is reported as 7.94 µM (active) and the outcome [4] is reported as “inactive”.
With `Cc1nc(-c2ccc(-c3ccc(C(=O)N4CCc5cc6c(cc54)C4(CCN(C)CC4)CO6)cc3)c(C)c2)no1` the Potency [9] was 3.98 µM (active) and the Potency [2] was 12.6 µM (active).
In the case of `COc1cc2c(cc1OC)[C@@H]1C(=O)c3ccc4c(c3O[C@@H]1CO2)C=CC(C)(C)O4`, the Potency [8] is reported as 0.0631 µM (active) and the Potency [9] is reported as 5.01 µM (active).
In the case of `CNCCc1c[nH]c2ccc(O)cc12`, the Potency [1] is reported as “inactive”, the outcome [4] is reported as “inactive” and the Potency [3] is reported as “inactive”.
For `NC(=O)c1ccc(-c2nc(-c3ccc4c(c3)OCO4)c(-c3ccccn3)[nH]2)cc1`, the Potency [9] was 2.51 µM (active).
With `NCCc1c[nH]c2ccccc12` the Potency [1] was 12.6 µM (active), the Potency [5] was “inactive” and the activation [10] was -27.7% (inactive). For the same molecule, the outcome [4] was “inactive”, the outcome [7] was “inactive” and the Potency [3] was “inactive”.
In the case of `CN[C@@H]1C[C@@H](c2ccc(Cl)c(Cl)c2)c2ccccc21`, the Potency [1] is reported as 8.91 µM (active), the Potency [2] is reported as 12.6 µM (active) and the Potency [3] is reported as 2.24 µM (active).
For `NCCc1c[nH]c2ccc(O)cc12`, the Potency [1] was “inactive”, the activation [10] was 17.2% (inactive) and 2.69% (inactive) and the outcome [4] was “inactive”.
For `NC(N)=NOCCC(N)C(=O)O` (configuration not stated), the Potency [5] was “inactive”, the outcome [4] was “inactive” and the outcome [7] was “inactive”. For the same molecule, the Potency [3] was “inactive”.
For `CC(=O)NCCc1c[nH]c2ccccc12`, the Potency [8] was “inactive”, the Potency [9] was “inactive” and the outcome [4] was “inactive”. For the same molecule, the Potency [3] was “inactive”.
For `O=C1CCCN1CC#CCN1CCCC1`, the Potency [8] was 7.94 µM (active), the Potency [1] was “inactive” and the Potency [9] was 0.158 µM (active). For the same molecule, the Potency [5] was “inactive”, the outcome [4] was “inactive” and the outcome [7] was “inactive”. For the same molecule, the Potency [3] was “inactive”.
In the case of `CCCN1CCO[C@@H]2c3cc(O)ccc3OC[C@H]21`, the Potency [1] is reported as “inactive”, the Potency [9] is reported as “inactive” and the outcome [4] is reported as “inactive”.
With `CC(C)Oc1cccnc1N(C)C1CCN(Cc2ccccc2)CC1` the Potency [8] was 7.94 µM (active), the activation [10] was -11.6% (inactive) and the outcome [4] was “inactive”.
In the case of `COC(C)(C)CCCC(C)C/C=C/C(C)=C/C(=O)OC(C)C` (configuration not stated), the Potency [5] is reported as “inactive”, the Potency [6] is reported as “inactive” and the outcome [7] is reported as “inactive”.
With `Cc1cc(O)ccc1Cl` the Potency [5] was “inactive”, the Potency [6] was “inactive” and the outcome [7] was “inactive”.
In the case of `c1ccc2sc(C3(N4CCCCC4)CCCCC3)cc2c1`, the Potency [8] is reported as 3.16 µM (active).
For `Cc1nccc2c1[nH]c1ccccc12`, the Potency [9] was “inactive”, the Potency [5] was “inactive” and the outcome [4] was “inactive”. The outcome [7] was “inactive”.
With `Cn1cnc(CCN)c1` the Potency [1] was “inactive”, the Potency [9] was “inactive” and the outcome [4] was “inactive”. For the same molecule, the Potency [3] was “inactive”.
In the case of `CCCCc1ccc(C(=O)O)nc1`, the Potency [8] is reported as “inactive” and the Potency [9] is reported as “inactive”.
For `CCn1cc(C(=O)O)c(=O)c2cc3c(cc21)OCO3`, the Potency [8] was “inactive”.
With `COc1ccc(C(c2ccc(OC)cc2)C(Cl)(Cl)Cl)cc1` the Potency [5] was “inactive”, the Potency [6] was “inactive” and the outcome [7] was “inactive”.
For `O=C(O)CC[N+](=O)[O-]`, the Potency [1] was “inactive”, the outcome [4] was “inactive” and the outcome [7] was “inactive”.
For `CC[C@@]1(O)C(=O)OCc2c1cc1n(c2=O)Cc2cc3ccccc3nc2-1`, the Potency [8] was “inactive”, the Potency [9] was “inactive” and the Potency [5] was “inactive and 1 µM (active)”. The Potency [2] was 0.126 µM (active) and the outcome [7] was “inactive”.
In the case of `CCCN(CCC)[C@@H]1CCc2ccc(O)cc2C1`, the Potency [8] is reported as 0.794 µM (active), the Potency [1] is reported as “inactive” and the outcome [4] is reported as “inactive”. The Potency [3] was 5.01 µM (active) and 282 nM (active).
With `C[C@]12N[C@H](Cc3ccccc31)c1ccccc12` the Potency [1] was “inactive” and the outcome [4] was “inactive”.
With `NC(=NCCC[C@H](N)C(=O)O)N[N+](=O)[O-]` the Potency [1] was “inactive”, the outcome [4] was “inactive” and the Potency [3] was “inactive”.
In the case of `NCc1cc(=O)[nH]o1`, the Potency [9] is reported as “inactive”, the outcome [4] is reported as “inactive” and the Potency [3] is reported as “inactive”.
For `O=C(O)Cc1cnc[nH]1`, the activation [10] was 7.21% (inactive).
In the case of `Cc1c(C(=O)c2cccc3ccccc23)c2cccc3c2n1[C@H](CN1CCOCC1)CO3`, the Potency [2] is reported as 12.6 µM (active).
